What was measured:
Experiment in all cases: DAPPL (digital affinity profiling via proximity ligation, sequencing); 10 mM Tris-HCl pH 7.5, 50 mM NaCl, 1 mM DTT, 4% glycerol, room temperature, 30 min; GST-TFs on glutathione beads, 16-mer random dsDNA library, 0.1% formaldehyde crosslink after washing; high values mean tight binding
Settings in all cases: protein: recombinant; tags: N-terminal GST; dsDNA, one strand shown
FLI1 = target: T1, FLI1 (Homo sapiens, UniProt Q01543 1-452)
T1 sequence: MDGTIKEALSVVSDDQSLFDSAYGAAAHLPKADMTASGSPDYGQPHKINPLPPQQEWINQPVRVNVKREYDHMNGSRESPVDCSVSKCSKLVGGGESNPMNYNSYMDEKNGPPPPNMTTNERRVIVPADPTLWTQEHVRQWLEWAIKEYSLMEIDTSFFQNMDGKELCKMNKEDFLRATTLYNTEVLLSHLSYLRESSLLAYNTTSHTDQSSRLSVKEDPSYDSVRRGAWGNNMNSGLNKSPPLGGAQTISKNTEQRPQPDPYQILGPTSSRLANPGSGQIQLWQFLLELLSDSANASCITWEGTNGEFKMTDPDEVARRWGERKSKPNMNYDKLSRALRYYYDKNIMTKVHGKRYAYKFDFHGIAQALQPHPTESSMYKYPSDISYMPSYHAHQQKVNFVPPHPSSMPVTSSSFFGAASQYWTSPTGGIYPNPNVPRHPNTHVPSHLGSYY
How it was run: (§1)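 Human transcription factors fused to GST were expressed in yeast, captured on glutathione beads, given DNA barcodes and pooled with a GST-only negative control. Pools were incubated with 200 nmole of a 16-mer random double-stranded DNA library in Tris/NaCl/DTT/glycerol buffer at room temperature for 30 min. They were then washed, crosslinked with 0.1% formaldehyde, proximity-ligated (BsaI/T4 ligase, 1 h, 37 °C), PCR-amplified and sequenced on an Illumina NextSeq500. Binding signal is each 6-mer's read frequency for a factor divided by its frequency for the GST control.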

ELK1 = target: T2, ELK1 (Homo sapiens, UniProt P19419 1-428)
T2 sequence: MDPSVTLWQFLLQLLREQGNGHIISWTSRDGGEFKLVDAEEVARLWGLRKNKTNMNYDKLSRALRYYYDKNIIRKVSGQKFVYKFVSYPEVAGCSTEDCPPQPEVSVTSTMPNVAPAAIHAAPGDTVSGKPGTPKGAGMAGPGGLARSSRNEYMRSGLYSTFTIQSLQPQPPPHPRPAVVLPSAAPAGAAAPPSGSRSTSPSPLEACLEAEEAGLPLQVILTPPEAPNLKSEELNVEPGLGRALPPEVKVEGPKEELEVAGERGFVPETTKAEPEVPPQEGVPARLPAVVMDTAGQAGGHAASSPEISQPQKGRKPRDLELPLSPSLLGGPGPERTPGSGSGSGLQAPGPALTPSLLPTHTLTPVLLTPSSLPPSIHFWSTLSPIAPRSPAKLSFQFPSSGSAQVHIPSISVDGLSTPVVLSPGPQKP
How it was run: as §1

GABPA = target: T3, GABPA (Homo sapiens, UniProt Q06546 1-454)
T3 sequence: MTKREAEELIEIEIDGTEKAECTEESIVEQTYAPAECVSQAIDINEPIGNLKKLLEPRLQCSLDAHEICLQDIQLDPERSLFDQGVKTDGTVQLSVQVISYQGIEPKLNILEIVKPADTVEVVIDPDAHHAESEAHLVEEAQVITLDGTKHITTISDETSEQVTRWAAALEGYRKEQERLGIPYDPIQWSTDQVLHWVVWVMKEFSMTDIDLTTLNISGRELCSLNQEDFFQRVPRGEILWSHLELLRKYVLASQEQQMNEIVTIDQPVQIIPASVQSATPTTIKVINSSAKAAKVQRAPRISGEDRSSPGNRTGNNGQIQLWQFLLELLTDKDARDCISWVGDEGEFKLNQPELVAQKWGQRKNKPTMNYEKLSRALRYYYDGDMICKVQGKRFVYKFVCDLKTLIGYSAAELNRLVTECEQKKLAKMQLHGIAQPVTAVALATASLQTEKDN
How it was run: as §1

ERG = target: T4, ERG (Homo sapiens, UniProt P11308 1-479)
T4 sequence: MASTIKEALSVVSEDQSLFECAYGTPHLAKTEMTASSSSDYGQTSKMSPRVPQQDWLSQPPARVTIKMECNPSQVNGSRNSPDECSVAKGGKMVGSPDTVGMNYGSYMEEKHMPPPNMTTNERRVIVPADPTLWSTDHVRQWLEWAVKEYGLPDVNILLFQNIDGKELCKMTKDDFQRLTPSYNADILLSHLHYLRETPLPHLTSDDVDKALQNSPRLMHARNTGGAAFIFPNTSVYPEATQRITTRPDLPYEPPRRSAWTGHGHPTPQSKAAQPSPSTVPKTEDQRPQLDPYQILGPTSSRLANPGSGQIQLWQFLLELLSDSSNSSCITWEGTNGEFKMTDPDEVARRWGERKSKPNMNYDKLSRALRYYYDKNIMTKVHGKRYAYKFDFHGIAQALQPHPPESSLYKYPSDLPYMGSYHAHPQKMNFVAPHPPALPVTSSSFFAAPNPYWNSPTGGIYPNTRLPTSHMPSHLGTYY
How it was run: as §1

ELF1 = ELF1 (Homo sapiens, UniProt P32519 1-619)
Chain of ELF1 (P32519 whole entry): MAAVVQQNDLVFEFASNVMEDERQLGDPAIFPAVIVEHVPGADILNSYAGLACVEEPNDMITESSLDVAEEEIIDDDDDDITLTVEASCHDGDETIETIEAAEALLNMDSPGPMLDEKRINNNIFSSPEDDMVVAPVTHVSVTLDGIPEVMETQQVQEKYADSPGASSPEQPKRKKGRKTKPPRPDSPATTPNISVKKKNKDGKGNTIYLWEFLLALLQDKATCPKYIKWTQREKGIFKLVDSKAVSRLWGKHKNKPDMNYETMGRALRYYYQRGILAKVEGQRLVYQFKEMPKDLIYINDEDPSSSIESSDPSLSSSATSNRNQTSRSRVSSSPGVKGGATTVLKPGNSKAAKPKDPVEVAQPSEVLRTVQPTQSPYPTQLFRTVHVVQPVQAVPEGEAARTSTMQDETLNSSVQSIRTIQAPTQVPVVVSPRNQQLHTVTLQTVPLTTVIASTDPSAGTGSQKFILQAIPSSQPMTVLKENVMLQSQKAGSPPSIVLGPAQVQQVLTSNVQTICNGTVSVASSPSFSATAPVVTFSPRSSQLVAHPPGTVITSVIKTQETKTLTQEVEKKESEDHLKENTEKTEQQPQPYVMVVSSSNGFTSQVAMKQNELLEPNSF
How it was run: as §1

EHF = target: T5, EHF (Homo sapiens, UniProt Q9NZC4 1-300)
T5 sequence: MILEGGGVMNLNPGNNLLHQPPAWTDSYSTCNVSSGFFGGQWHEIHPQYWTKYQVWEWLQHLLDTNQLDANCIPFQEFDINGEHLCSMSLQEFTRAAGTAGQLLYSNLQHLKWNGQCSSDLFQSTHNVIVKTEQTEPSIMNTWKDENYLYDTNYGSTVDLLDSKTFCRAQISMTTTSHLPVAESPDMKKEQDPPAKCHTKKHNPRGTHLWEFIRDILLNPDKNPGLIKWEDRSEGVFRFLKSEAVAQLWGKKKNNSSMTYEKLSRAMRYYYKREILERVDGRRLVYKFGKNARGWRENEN
How it was run: as §1

SPI1 = SPI1 (Homo sapiens, UniProt P17947 1-270)
How it was run: as §1

SPIB = SPIB (Homo sapiens, UniProt Q01892 1-262)
Chain of SPIB (Q01892 whole entry): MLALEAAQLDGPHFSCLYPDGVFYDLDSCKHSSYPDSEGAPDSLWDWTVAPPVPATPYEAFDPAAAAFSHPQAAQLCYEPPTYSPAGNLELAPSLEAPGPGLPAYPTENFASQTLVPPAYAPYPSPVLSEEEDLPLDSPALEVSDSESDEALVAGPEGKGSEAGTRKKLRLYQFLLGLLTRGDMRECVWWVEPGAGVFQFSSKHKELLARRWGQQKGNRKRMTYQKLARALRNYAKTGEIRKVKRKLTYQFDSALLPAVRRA
How it was run: as §1

ELK3 = target: T6, ELK3 (Homo sapiens, UniProt P41970 1-407)
T6 sequence: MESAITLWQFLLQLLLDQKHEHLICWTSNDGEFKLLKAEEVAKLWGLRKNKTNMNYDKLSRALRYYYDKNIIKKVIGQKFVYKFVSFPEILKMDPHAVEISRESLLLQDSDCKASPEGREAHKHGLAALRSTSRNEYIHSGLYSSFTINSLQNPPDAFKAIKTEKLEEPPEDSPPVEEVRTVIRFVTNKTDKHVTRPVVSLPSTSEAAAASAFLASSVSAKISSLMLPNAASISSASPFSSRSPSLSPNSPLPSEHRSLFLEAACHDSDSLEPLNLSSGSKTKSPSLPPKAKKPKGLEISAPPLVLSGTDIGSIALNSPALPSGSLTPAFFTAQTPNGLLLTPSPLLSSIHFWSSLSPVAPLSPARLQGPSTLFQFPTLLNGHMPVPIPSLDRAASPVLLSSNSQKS
How it was run: as §1

FEV = target: T7, FEV (Homo sapiens, UniProt Q99581 1-238)
T7 sequence: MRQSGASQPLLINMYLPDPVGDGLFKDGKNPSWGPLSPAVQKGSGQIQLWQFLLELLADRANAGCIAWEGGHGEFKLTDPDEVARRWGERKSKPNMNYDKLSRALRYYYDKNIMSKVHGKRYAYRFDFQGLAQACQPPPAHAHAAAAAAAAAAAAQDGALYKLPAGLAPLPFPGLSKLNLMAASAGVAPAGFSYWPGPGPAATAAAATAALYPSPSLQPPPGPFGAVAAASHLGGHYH
How it was run: as §1

ETV5 = ETV5 (Homo sapiens, UniProt P41161 1-510)
Chain of ETV5 (P41161 whole entry): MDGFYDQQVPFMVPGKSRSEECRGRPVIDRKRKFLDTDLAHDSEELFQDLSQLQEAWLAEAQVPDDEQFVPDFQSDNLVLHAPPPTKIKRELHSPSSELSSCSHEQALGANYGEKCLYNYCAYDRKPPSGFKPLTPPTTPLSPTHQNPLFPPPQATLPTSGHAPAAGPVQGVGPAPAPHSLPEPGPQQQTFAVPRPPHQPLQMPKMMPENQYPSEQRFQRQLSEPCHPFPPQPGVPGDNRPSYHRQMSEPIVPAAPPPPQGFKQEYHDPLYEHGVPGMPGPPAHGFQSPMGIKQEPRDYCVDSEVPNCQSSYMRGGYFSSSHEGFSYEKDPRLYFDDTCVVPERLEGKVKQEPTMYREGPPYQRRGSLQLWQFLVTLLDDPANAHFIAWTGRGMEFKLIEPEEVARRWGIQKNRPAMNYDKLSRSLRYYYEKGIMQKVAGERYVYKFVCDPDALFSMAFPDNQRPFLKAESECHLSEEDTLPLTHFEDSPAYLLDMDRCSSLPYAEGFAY
How it was run: as §1

SPIC = target: T8, SPIC (Homo sapiens, UniProt Q8N5J4 1-248)
T8 sequence: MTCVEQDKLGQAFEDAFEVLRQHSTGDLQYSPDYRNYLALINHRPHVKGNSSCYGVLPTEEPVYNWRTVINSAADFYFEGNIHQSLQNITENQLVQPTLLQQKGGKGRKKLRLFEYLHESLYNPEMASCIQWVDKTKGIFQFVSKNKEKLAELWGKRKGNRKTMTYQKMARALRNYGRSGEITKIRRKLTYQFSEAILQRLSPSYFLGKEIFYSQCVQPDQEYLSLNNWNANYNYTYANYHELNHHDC
How it was run: as §1

ELF4 = ELF4 (Homo sapiens, UniProt Q99607 1-663)
Chain of ELF4 (Q99607 whole entry): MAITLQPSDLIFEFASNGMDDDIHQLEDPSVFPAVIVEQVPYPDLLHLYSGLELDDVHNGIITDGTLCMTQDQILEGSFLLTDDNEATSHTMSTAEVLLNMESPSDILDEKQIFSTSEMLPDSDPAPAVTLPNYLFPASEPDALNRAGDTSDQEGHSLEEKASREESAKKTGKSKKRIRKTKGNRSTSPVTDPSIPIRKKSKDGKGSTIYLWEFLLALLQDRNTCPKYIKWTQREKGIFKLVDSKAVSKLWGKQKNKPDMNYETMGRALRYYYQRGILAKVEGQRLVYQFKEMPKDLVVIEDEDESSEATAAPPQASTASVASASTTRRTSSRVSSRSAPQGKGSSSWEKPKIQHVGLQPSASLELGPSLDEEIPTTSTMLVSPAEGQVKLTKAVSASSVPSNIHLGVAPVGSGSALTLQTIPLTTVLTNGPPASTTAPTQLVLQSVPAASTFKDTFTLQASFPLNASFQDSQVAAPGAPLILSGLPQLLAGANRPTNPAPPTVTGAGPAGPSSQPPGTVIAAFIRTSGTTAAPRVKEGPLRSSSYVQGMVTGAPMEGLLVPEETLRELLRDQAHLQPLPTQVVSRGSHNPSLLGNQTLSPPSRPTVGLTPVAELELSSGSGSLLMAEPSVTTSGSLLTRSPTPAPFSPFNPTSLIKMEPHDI
How it was run: as §1

ELK4 = target: T9, ELK4 (Homo sapiens, UniProt P28324-2 1-405)
T9 sequence: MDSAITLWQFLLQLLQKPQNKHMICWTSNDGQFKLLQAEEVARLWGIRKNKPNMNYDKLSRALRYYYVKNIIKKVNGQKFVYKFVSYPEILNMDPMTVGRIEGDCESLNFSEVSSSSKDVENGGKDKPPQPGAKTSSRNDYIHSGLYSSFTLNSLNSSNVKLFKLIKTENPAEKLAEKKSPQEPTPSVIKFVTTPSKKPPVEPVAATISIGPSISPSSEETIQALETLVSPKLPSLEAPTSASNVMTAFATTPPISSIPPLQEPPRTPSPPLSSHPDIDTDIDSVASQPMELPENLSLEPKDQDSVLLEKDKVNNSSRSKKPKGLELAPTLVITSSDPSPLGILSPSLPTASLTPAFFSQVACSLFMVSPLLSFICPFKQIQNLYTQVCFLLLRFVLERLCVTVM
How it was run: as §1

ETV2 = target: T10, ETV2 (Homo sapiens, UniProt O00321 1-342)
T10 sequence: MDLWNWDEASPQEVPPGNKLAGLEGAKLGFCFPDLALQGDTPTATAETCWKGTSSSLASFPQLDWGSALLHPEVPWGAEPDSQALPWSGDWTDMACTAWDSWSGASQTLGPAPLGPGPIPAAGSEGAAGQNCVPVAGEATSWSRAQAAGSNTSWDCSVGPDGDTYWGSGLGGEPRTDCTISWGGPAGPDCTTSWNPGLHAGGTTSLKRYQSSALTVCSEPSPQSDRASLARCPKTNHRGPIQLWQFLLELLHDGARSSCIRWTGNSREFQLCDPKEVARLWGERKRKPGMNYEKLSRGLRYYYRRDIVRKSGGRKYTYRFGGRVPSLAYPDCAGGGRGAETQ
How it was run: as §1

ELF3 = target: T11, ELF3 (Homo sapiens, UniProt P78545 1-371)
T11 sequence: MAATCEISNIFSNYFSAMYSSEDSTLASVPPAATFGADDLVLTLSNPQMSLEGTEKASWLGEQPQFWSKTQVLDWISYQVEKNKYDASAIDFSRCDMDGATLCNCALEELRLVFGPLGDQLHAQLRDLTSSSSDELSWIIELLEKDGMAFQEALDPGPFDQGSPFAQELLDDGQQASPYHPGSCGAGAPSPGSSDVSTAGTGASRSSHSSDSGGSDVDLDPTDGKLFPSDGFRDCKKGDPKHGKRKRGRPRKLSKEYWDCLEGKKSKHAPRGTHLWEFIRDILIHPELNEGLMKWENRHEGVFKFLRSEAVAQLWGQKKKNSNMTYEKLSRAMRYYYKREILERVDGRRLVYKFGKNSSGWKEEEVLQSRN
How it was run: as §1

ETV1 = ETV1 (Homo sapiens, UniProt P50549 1-477)
Chain of ETV1 (P50549 whole entry): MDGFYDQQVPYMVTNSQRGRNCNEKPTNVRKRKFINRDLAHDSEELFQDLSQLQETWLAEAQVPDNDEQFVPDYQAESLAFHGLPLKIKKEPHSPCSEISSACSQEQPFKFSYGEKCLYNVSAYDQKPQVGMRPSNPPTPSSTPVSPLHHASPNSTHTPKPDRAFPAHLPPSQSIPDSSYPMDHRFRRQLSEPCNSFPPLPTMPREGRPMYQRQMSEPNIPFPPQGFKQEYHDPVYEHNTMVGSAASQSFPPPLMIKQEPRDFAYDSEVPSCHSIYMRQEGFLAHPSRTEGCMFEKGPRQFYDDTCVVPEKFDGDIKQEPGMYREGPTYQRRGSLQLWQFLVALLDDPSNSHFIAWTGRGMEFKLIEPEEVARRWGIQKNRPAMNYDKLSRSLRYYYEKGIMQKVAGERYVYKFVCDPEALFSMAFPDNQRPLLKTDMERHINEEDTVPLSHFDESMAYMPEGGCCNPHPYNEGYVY
How it was run: as §1

Row | Sequence | binding signal (FLI1) | binding signal (ELK1) | binding signal (GABPA) | binding signal (ERG) | binding signal (ELF1) | binding signal (EHF) | binding signal (SPI1) | binding signal (SPIB) | binding signal (ELK3) | binding signal (FEV) | binding signal (ETV5) | binding signal (SPIC) | binding signal (ELF4) | binding signal (ELK4) | binding signal (ETV2) | binding signal (ELF3) | binding signal (ETV1)
1 | GACTAC | 1.17 fold enrichment (6-mer frequency, TF over GST control) | 1.19 fold enrichment (6-mer frequency, TF over GST control) | 1.15 fold enrichment (6-mer frequency, TF over GST control) | 1.07 fold enrichment (6-mer frequency, TF over GST control) | 1.15 fold enrichment (6-mer frequency, TF over GST control) | 1.12 fold enrichment (6-mer frequency, TF over GST control) | 1.12 fold enrichment (6-mer frequency, TF over GST control) | 1.19 fold enrichment (6-mer frequency, TF over GST control) | 1.1 fold enrichment (6-mer frequency, TF over GST control) | 1.08 fold enrichment (6-mer frequency, TF over GST control) | 1.15 fold enrichment (6-mer frequency, TF over GST control) | 1.13 fold enrichment (6-mer frequency, TF over GST control) | 1.11 fold enrichment (6-mer frequency, TF over GST control) | 1.18 fold enrichment (6-mer frequency, TF over GST control) | 1.22 fold enrichment (6-mer frequency, TF over GST control) | 1.2 fold enrichment (6-mer frequency, TF over GST control) | 1.17 fold enrichment (6-mer frequency, TF over GST control)
2 | GTCCCC | 1.14 fold enrichment (6-mer frequency, TF over GST control) | 1.29 fold enrichment (6-mer frequency, TF over GST control) | 1.19 fold enrichment (6-mer frequency, TF over GST control) | 1.23 fold enrichment (6-mer frequency, TF over GST control) | 1.19 fold enrichment (6-mer frequency, TF over GST control) | 1.28 fold enrichment (6-mer frequency, TF over GST control) | 1.23 fold enrichment (6-mer frequency, TF over GST control) | 1.24 fold enrichment (6-mer frequency, TF over GST control) | 1.29 fold enrichment (6-mer frequency, TF over GST control) | 1.18 fold enrichment (6-mer frequency, TF over GST control) | 1.27 fold enrichment (6-mer frequency, TF over GST control) | 1.26 fold enrichment (6-mer frequency, TF over GST control) | 1.2 fold enrichment (6-mer frequency, TF over GST control) | 1.26 fold enrichment (6-mer frequency, TF over GST control) | 1.22 fold enrichment (6-mer frequency, TF over GST control) | 1.38 fold enrichment (6-mer frequency, TF over GST control) | 1.29 fold enrichment (6-mer frequency, TF over GST control)

— publication PMC7862700, “An all-to-all approach to the identification of sequence-specific readers for epigenetic DNA modifications on cytosine”
